From PubChem BioAssay AID602481 (Broad Institute, 2012)
Screen size: about 360,000 compounds; about 340 (0.094%) were called active. Cut-off read from the data, not from the text of the source: active = inhibition above about 40%; inconclusive = no clear call, values can overlap the other calls; inactive = below that. The sample as a whole holds a higher share of actives than the screen did.

What follows are molecules tested on 7,8-diaminopelargonic acid synthase BioA (Mycobacterium tuberculosis) (assay: M. tuberculosis BioA enzyme inhibitors, primary screen, biochemical, plate reader, single point, HTS (AID 602481)). Conditions: purified M. tuberculosis BioA enzyme, at 9.99 µM, stronger effect = higher value.

Row | Structure (SMILES) | inhibition
1 | Cn1c(=O)c2c(nc(OCc3cccnc3)n2Cc2ccccc2)n(C)c1=O | 69.8% (active)
2 | Cc1ccc(Cn2c(C)c3cnn(CC(=O)NCc4ccccn4)c(=O)c3c2C)cc1 | 8.47% (inactive)
3 | O=S(=O)(N[C@@H]1CC[C@H](CCn2cc(-c3ccccc3F)nn2)O[C@H]1CO)c1ccc(F)cc1 | 1.57% (inactive)
4 | COc1ccc(NC(=O)N(C)C[C@H]2OCCCC[C@H](C)Oc3ccc(NC(=O)c4ccncc4)cc3C(=O)N([C@H](C)CO)C[C@@H]2C)cc1 | -0.437% (inactive)
5 | COCCNC(=O)C[C@H]1C=C[C@@H](NS(=O)(=O)c2ccc(C)cc2)[C@@H](CO)O1 | -2.72% (inactive)
6 | CC=Cc1ccc2n(c1=O)C[C@@H]1[C@@H](CO)[C@H](C(=O)N3CCc4ccccc4C3)N(C(=O)C3CCC3)[C@H]21 (mixture of isomers) | 0.815% (inactive)
7 | CC(=O)N1[C@H](C(=O)N(C)C)[C@@H](CO)[C@@H]2Cn3c(ccc(-c4ccccc4)c3=O)[C@@H]21 | -1.69% (inactive)
8 | CCN1CCN(c2nc3c(c(=O)[nH]2)CCC3)CC1 | -4.22% (inactive)
9 | CCC(=O)N1[C@H](CO)[C@@H]2c3ccccc3N(S(=O)(=O)c3ccccc3C)C[C@@H]21 | -6.45% (inactive)
10 | C[C@@H]1CN([C@H](C)CO)C(=O)c2cc(-c3ccccc3)cnc2O[C@H]1CN(C)C(=O)Nc1ccccc1 | 4.24% (inactive)
11 | Cc1nc2c(-c3ccc(F)cc3)c(C)nn2c(C)c1CCC(=O)NCc1ccco1 | -0.947% (inactive)
12 | C[C@@H]1CN([C@@H](C)CO)C(=O)c2c(c3ccccc3n2C)-c2ccccc2CO[C@H]1CN(C)Cc1cccc(C(=O)O)c1 | -1.04% (inactive)
13 | C[C@H]1CN([C@@H](C)CO)C(=O)CCCn2nncc2CO[C@H]1CN(C)Cc1cccc(C(=O)O)c1 | -5.89% (inactive)
14 | C[C@H](CO)N1C[C@H](C)[C@@H](CN(C)C(=O)Nc2ccc3c(c2)OCO3)Oc2ccc(NS(=O)(=O)c3ccc(Cl)cc3)cc2C1=O | 0.544% (inactive)
15 | Cc1noc(C)c1S(=O)(=O)N(C)C[C@@H]1Oc2c(NS(=O)(=O)c3cn(C)cn3)cccc2C(=O)N([C@@H](C)CO)C[C@H]1C | -0.608% (inactive)
16 | CO[C@H]1CN(C)C(=O)c2ccc(NC(=O)c3cccc(Oc4ccccc4)c3)cc2OC[C@@H](C)NC[C@H]1C | 2.28% (inactive)
17 | Cc1noc(C)c1NC(=O)Nc1cccc2c1O[C@H](CN(C)S(C)(=O)=O)[C@H](C)CN([C@H](C)CO)C2=O | 3.42% (inactive)
18 | O=c1oc2c(CN3CCCCC3)c(O)ccc2c2c1CCCCC2 | 16.6% (inactive)
19 | CN1C(=O)c2cc(NC(=O)Nc3ccccc3F)ccc2OC[C@H]2O[C@@H](CC(=O)Nc3cccc(Cl)c3)CC[C@@H]21 | 4.99% (inactive)
20 | CCCN(C)C[C@@H]1Oc2ncc(C#CC3CC3)cc2C(=O)N([C@H](C)CO)C[C@H]1C | -2.63% (inactive)
21 | O=C(NCC1CC1)[C@@H]1[C@@H](CO)[C@@H]2Cn3c(ccc(-c4ccccc4)c3=O)[C@H]1N2Cc1nccs1 | 0.617% (inactive)

Row | Structure (SMILES) | inhibition
22 | Cc1ccccc1S(=O)(=O)N(C)C[C@@H]1OCc2ccccc2-c2c(n(C)c3ccccc23)C(=O)N([C@H](C)CO)C[C@H]1C | -1.26% (inactive)
23 | O=C(CN1CCOCC1)N1CCCCN2[C@H](CO)[C@H](c3ccc(Br)cc3)[C@H]2C1 | 4.49% (inactive)
24 | O=C(Cn1cc2c(n1)CCCCC2)NCCN1CCOCC1 | 1.9% (inactive)
25 | CN1c2ccc(-c3cccc(C#N)c3)cc2[C@@H]2[C@@H](CCN2C(=O)C2CCC2)[C@@H]1CO | 1.18% (inactive)
26 | Cc1c2cnn(CC(=O)NCc3ccccn3)c(=O)c2c(C)n1Cc1ccc(Cl)cc1 | 86.8% (active)
27 | CC(C)n1cnc2c(NCc3ccccc3)cc(OCC3CCN(C)CC3)cc21 | 5.28% (inactive)
28 | CN1c2ccc(C3=CCCCC3)cc2[C@@H]2[C@@H](CCN2S(=O)(=O)c2ccccc2F)[C@H]1CO | -2.02% (inactive)
29 | CC(C)(C)S(=O)N1Cc2cc(C(=O)O)nc(-c3cccc(-c4cc5ccccc5o4)c3)c2[C@@H]1CCO (some centres not stated) | -0.446% (inactive)
30 | C[C@@H]1CCCCO[C@H](CN(C)S(=O)(=O)c2cn(C)cn2)[C@@H](C)CN([C@@H](C)CO)C(=O)c2cc(NC(=O)CCC(F)(F)F)ccc2O1 | -0.672% (inactive)
31 | Cc1ccc(S(=O)(=O)N[C@H]2C=C[C@@H](CC(=O)NCCc3ccncc3)O[C@@H]2CO)cc1 | 2.21% (inactive)
32 | C[C@@H]1CN([C@@H](C)CO)S(=O)(=O)c2ccc(-c3cncnc3)cc2O[C@@H]1CN(C)C(=O)C1CC1 | -2.8% (inactive)
33 | C[C@H]1CCCCO[C@H](CN(C)C(=O)CCC(F)(F)F)[C@@H](C)CN([C@@H](C)CO)C(=O)c2cc(NC(=O)Cc3ccccc3)ccc2O1 | 1.33% (inactive)
34 | C[C@@H]1CN([C@H](C)CO)C(=O)Cc2cc(NC(=O)CCCCCC(=O)Nc3ccccc3N)ccc2O[C@H]1CN(C)S(=O)(=O)c1ccc(F)cc1 | 0.122% (inactive)
35 | C[C@H](CO)N1C[C@H](C)[C@@H](CN(C)S(=O)(=O)c2ccccc2)OCCCC[C@H](C)Oc2ccc(NC(=O)NC3CCCCC3)cc2C1=O | -0.429% (inactive)
36 | CC(C)NC(=O)Nc1ccc2c(c1)C(=O)N([C@H](C)CO)C[C@H](C)[C@@H](CN(C)S(C)(=O)=O)OCCCC[C@@H](C)O2 | -1.93% (inactive)
37 | CC(=O)Nc1ccccc1-c1cn(CC(=O)N2CCOCC2)nn1 | -2.47% (inactive)
38 | CCN1[C@@H]2c3ccc(C4=CCCC4)c(=O)n3C[C@@H]2[C@@H](CO)[C@@H]1C(=O)NCc1ccccn1 | -3.69% (inactive)
39 | Cc1nc2nc(SCC(=O)NCc3ccco3)nn2c(C)c1Cc1ccccc1 | 45.5% (active)
40 | CO[C@@H]1CN(C)C(=O)c2ccc(NS(=O)(=O)c3ccc(C)cc3)cc2OC[C@@H](C)N(Cc2nccs2)C[C@H]1C | -0.694% (inactive)
41 | O=C(c1ccccc1)N1CC[C@H]2[C@H](CO)Nc3ccc(-c4ccc(F)cc4)cc3[C@H]21 | -4.36% (inactive)
42 | CCc1c(C)nc(N2CCN(Cc3ccccc3)CC2)[nH]c1=O | -0.075% (inactive)
